A short description of test [1]: AP1 Signaling Pathway (AID 357).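 Also: ME-180 reporter cells stimulated with EGF at its EC50 level; % is scaled to controls: 0 for no effect and ±100 for the full control effect.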 An outline of the steps:
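A ratiometric CCF4 readout (405 nm excitation; 460 and 530 nm emission) quantified AP-1-driven beta-lactamase in ME-180 cells after 5 h with compound and EC50 EGF; AC50 values were derived for activators and inhibitors.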

Test [2] addresses Cytochrome P450 1A2 (Homo sapiens) (UniProt P05177). Briefly: p450-cyp1a2 (AID 410; calls by dose curve; also: potency is read from the fitted curve at half-maximal effect;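 as to activity change, negative = inhibition: -100% = full effect of reference inhibitor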). The gist of the method: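 20nM CYP1A2, 100uM Luciferin-ME (=Km), 100mM KPO4; cpd 10 min RT; +NADPH regen, 60 min RT; stop/detect 20 min; luminescence. Normalized to furafylline 57 uM = full inhibition.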
The nature of test [3]: NFAT Signaling Pathway (AID 444).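 Also: carbachol stimulus at about its EC50 of 1 µM final; % is scaled to controls: 0 for no effect and ±100 for the full control effect.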 The conditions noted are these: Jurkat NFAT-bla M1, carbachol, beta-lactamase ratio, 5 h. The gist of the method: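 Jurkat cells with NFAT-driven β-lactamase reporter and co-expressed M1 receptor, stimulated with carbachol (final 1 uM, ~EC50), compound titration, 5 h at 37 °C. CCF4 loaded 1 h at RT; 460/530 nm ratio gave %activity and AC50.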

Test [4] in a line: Stat Signaling Pathway (AID 446).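 Also: ME-180 cervical cancer cells given 40 pM IL-6 alongside compound; SIE-controlled beta-lactamase reporter measured as 460/530 nm FRET emission ratio; % is scaled to controls: 0 for no effect and ±100 for the full control effect.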 The gist of the method: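 Overnight-plated ME-180 cells bearing a STAT Inducible Element beta-lactamase reporter; 5 h co-exposure to compound and 40 pM IL-6; values normalized to 300 pM IL-6 and 125 nM JAK inhibitor controls.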
The target of test [5] is Glucocorticoid receptor (Homo sapiens) (UniProt P04150). Briefly: GR-GFP Redistribution (AID 450;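 active = compounds whose dose series gives a full or clear partial fitted curve of increased nuclear translocation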; also: potency is read from the fitted curve at half-maximal effect). Conditions: U2OS GR-GFP nuclear translocation, laser cytometry, 2 h.
Chain of Glucocorticoid receptor (Homo sapiens) (P04150 whole entry, looked up): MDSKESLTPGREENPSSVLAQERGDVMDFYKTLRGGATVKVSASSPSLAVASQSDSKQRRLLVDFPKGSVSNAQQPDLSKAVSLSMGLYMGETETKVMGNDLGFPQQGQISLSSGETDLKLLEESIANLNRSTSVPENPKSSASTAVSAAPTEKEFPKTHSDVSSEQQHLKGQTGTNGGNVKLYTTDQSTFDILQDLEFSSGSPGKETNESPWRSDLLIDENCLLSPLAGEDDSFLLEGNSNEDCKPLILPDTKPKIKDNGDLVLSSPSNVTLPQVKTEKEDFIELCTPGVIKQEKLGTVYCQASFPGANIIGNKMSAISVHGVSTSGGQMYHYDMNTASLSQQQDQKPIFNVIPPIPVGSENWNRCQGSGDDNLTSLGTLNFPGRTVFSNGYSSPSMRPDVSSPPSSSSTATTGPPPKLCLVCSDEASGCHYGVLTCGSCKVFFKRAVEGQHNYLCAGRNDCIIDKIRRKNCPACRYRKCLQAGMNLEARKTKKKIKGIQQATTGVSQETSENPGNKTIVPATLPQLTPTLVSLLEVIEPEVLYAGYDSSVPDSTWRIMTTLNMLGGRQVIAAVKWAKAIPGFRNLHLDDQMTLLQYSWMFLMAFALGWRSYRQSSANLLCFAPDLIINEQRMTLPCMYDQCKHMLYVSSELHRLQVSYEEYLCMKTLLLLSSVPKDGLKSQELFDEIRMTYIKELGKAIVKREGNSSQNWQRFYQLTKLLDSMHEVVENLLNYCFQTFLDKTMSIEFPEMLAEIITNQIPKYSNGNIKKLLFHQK
Test [6] shares this target. Briefly: GR-EFC Redistribution (AID 451; calls by dose curve; also: potency is read from the fitted curve at half-maximal effect). The conditions noted are these: CHO-K1 GR-EFC translocation, beta-gal luminescence, 2 h. The gist of the method:
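CHO-K1 cells expressing nuclear EA and GR-ED fragments of b-gal; compounds titrated up to 46 uM final, 2 h at 37 C. GR nuclear translocation read as complemented b-gal luminescence after 1 h RT detection.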

In test [7] the target is Mitogen-activated protein kinase 10 (Mus musculus) (UniProt Q61831). Briefly: JNK3 AlphaScreen Assay (AID 530).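 Also: kinase came from lysate of stimulated human HepG2 cells; signal reports phosphorylation of biotinylated GST-cJun 1-79 at Ser73 with 10 µM ATP; % is scaled to controls: 0 for no effect and ±100 for the full control effect.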 The gist of the method: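 HepG2 lysate (IL-1b/TNFa pre-activated) + biotin-GST-cJun 1-79 + anti-pSer73 cJun; cpd titration, 15 min RT; ATP 10 uM start; Tris pH 7.6, MgCl2, DTT, vanadate; beads in EDTA buffer; AlphaScreen.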
On the technique in general: Bead proximity is the source of the signal in Alpha formats.

The target of test [8] is 3',5'-cyclic-AMP phosphodiesterase 4B (Homo sapiens) (UniProt Q07343). As to the kind of experiment: qHTS Assay for Inhibitors of PDE-IV (AID 607; active = well fitted activation curve with a large enough effect in the main read-out, with a control signal flat, not every such curve was filed as active; also: % of control where 0% means no effect). An outline of the steps:
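Live HEK293 cells with a modified cyclic nucleotide-gated (CNG) channel report intracellular cAMP via membrane-potential dye fluorescence (ex 535/em 590 nm). Endogenous PDE-IV was targeted. Compounds were tested at up to 22.9 uM final; RO 20-1724 100 uM served as control.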
In general terms: In qHTS, concentration-response curves come from the screen itself.

Results on seven compounds are retold here after PubChem BioAssay (NCATS).

Values joined by “and” are separate entries in the source; they are usually repeats but may differ in a detail not shown here. Equal entries are not always repeated. Records with an inconclusive call do not appear. The source holds several records for some structures; these can differ, active in one and inactive in another. Active and inactive are the calls of the source. Unless noted, calls follow the shape of the dose curve; as a rule, active = well fitted curve in either direction with a large enough effect (not every such curve was filed as active); inconclusive = small, poorly fitted or top-dose-only effect, or another doubt; inactive = flat fitted curve, though single readings scatter. Where only a bound is given, the exact number is not on record here.

Chain of Cytochrome P450 1A2 (Homo sapiens) (P05177 whole entry, looked up): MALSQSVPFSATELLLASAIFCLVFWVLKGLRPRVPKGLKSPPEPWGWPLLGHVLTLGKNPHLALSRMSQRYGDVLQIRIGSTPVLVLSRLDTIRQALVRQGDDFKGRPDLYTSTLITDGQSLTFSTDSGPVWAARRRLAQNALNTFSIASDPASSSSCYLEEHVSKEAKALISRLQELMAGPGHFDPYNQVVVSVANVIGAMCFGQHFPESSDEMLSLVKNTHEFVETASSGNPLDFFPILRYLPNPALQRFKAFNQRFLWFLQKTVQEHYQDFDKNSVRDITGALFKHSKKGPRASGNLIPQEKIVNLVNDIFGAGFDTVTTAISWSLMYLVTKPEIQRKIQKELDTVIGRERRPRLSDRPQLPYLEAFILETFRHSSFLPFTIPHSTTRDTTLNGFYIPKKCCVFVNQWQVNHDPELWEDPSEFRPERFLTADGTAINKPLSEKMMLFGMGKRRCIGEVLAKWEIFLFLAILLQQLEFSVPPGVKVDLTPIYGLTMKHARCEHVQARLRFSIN
Chain of 3',5'-cyclic-AMP phosphodiesterase 4B (Homo sapiens) (Q07343 whole entry, looked up): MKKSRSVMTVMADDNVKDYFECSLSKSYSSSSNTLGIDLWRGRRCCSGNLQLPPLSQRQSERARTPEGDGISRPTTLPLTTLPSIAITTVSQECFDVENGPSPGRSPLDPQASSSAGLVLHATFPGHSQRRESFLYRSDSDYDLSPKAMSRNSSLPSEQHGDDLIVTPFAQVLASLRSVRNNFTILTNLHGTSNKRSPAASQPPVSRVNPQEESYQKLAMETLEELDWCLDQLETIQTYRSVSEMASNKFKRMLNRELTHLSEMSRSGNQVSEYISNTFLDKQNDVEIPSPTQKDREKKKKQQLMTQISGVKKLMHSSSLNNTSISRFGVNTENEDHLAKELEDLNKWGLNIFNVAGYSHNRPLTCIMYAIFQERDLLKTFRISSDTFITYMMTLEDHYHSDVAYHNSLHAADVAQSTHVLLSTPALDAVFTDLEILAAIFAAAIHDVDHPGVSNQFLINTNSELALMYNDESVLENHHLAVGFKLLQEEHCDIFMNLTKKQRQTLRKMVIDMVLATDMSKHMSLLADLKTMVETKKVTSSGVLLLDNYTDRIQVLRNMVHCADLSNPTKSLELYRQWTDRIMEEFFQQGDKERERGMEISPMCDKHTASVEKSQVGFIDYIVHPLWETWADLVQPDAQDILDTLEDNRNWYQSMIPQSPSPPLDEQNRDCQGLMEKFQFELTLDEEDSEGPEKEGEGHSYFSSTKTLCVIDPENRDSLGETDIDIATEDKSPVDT

Consider `NC(=O)OCC(COC(N)=O)c1ccccc1`, for which the outcome in test [1], in test [4] and in test [7] was inactive. The Potency result in test [2] and in test [8] was “inactive” in each case. The activity change, negative = inhibition was 3.58% (inactive) in test [3] (at 17.2 µM (top of the series)) and 8.56% (inactive) in test [3] (at 38 µM (top of the series)). The Potency in test [5] was > 46 µM (inactive) and > 20.6 µM (inactive); in test [6], > 46 µM (inactive).
Regarding `NC12CC3CC(CC(C3)C1)C2`, the compound was called inactive in test [1], in test [4] and in test [7]. Also, the activity change, negative = inhibition was 5.54% (inactive) in test [3] (at 17.2 µM (top of the series)) and -1.81% (inactive) in test [3] (at 38 µM (top of the series)). Besides, the Potency is > 46 µM (inactive) and > 20.6 µM (inactive) in test [5]; > 46 µM (inactive) and > 20.6 µM (inactive) in test [6]. The Potency entry in test [8] is “inactive”.
On to `Nc1nnc(-c2cccc(Cl)c2Cl)c(N)n1`, for which the compound was called inactive in test [1], in test [4] and in test [7]. Also, in test [2], the Potency result is “inactive”. Also, the activity change, negative = inhibition in test [3] (at 17.2 µM (top of the series)) was -16.5% (inactive); in test [3] (at 38 µM (top of the series)), 15.4% (inactive).
With `Cc1cc(C(C)(C)C)c(O)c(C)c1CC1=NCCN1`, the compound was called inactive in test [1], in test [4] and in test [7]. For the same compound, the Potency entry in test [2] and in test [8] was “inactive” throughout. Also, the Potency is > 46 µM (inactive) and > 20.6 µM (inactive) in test [5]; > 46 µM (inactive) and > 20.6 µM (inactive) in test [6].
`CN1C(C(=O)Nc2ccccn2)=C(O)c2ccccc2S1(=O)=O`: the result in test [1], in test [4] and in test [7] was inactive. Moreover, the Potency entry was “inactive and 20 µM (active)” in test [2]; > 46 µM (inactive) and > 20.6 µM (inactive) in test [5]; > 46 µM (inactive) and > 20.6 µM (inactive) in test [6]. For the same compound, the activity change, negative = inhibition in test [3] (at 17.2 µM (top of the series)) was 9.4% (inactive) and 2.14% (inactive) and -3.58% (inactive); in test [3] (at 38 µM (top of the series)), -8.1% (inactive). For the same compound, the Potency entry in test [8] is “inactive”.
Turning to `Cn1ccc2cc3c(cc21)CCN3C(=O)Nc1cccnc1`, the compound was classed as inactive in test [1], in test [4] and in test [7]. Besides, the Potency in test [2] was 25.1 nM (active) and 3.98 nM (active); in test [5], > 46 µM (inactive); in test [6] it was > 46 µM (inactive). The activity change, negative = inhibition in test [3] (at 38 µM (top of the series)) was -1.4% (inactive). Further, the Potency result in test [8] was “inactive”.
In the case of `COc1nc(C)nc(Cl)c1NC1=NCCN1`, the compound was called inactive in test [1], in test [4] and in test [7]. Also, the Potency result in test [2] and in test [8] was “inactive” throughout. Further, the activity change, negative = inhibition was -14.9% (inactive) in test [3] (at 17.2 µM (top of the series)) and 10.4% (inactive) in test [3] (at 38 µM (top of the series)). The Potency is > 46 µM (inactive) and > 20.6 µM (inactive) in test [5]; > 46 µM (inactive) and > 20.6 µM (inactive) in test [6].
